Records with an inconclusive call do not appear. Activity calls are given as the source filed them. Calls come from the whole dose curve; as a rule, active = well fitted inhibition curve with a large enough effect; inconclusive = small, poorly fitted or top-dose-only effect; inactive = flat fitted curve, though single readings scatter.
Assay: qHTS for Inhibitors of Plasmodium falciparum (DD2) proliferation (AID 504314)
Conditions: P. falciparum Dd2 in erythrocytes, SYBR Green growth, 72 h; series mostly up to 1.12 µM
Description: Plasmodium falciparum is a virulent malarial parasite that kills 1-2 million people worldwide each year. Malaria not only inflicts tremendous suffering and morbidity on the human population, but has dramatically influenced the course of civilization with profound sociological and economic implications (Shah, S. 2010). Transmitted by mosquitoes, the sporozoite form of the parasite enters the blood stream to infect hepatocytes, where they become merozoites that infect red blood cells (erythrocytes). Within erythrocytes, merozoites begin a […] cycle of growth and division, after which the parasite is released to infect new red blood cells. Gametocytes, which form within erythrocytes as well, circulate in the bloodstream and are ingested by the mosquito, thereby completing the life cycle (see CDC website). To profile malarial lines for differential chemical responses and to identify inhibitors of malarial growth, an assay that measures P. falciparum growth and replication within erythrocytes was employed. This assay uses a DNA binding fluorescent dye (SYBR Green) to detect parasite DNA following cell lysis. Because mature erythrocytes lack DNA, only Plasmodium-derived DNA is detected. The P. falciparum line cp250, derived from a malarial isolate from Cambodia, (Mu, J., et al. 2010) was added to the panel of lines, Dd2, HB3, 7G8 and GB4 in this study.
Laboratory of Assay Development and Screening Technology [ADST] and NIH Chemical Genomics Center [NCGC]
Boston University, Chemistry Department, Center for Chemical Methodology and Library Development [CMLD-BU]
NIH National Institute of Allergy and Infectious Diseases [NIAID]
ADST Assay Protocol Summary:
The 1536-well SYBR Green viability assay was based on the method of Bennett et al (2004) and described previously in 1536-well format (Yuan J., et al. 2009). For screening 3 ul culture medium was dispensed into 1536 well black clear bottom plates (Aurora Biotechnologies) using a Multidrop Combi (Thermo Fisher Scientific Inc.), 23 nL compounds in DMSO were added by a pin transfer (Cleveland, P.H. and Koutz, P.J, 2005) using a pin tool-based delivery system (Kalypsys), and 5 ul of erythrocytes infected with P. falciparum one of five lines (cp250, Dd2, HB3, 7G8 or GB4, 0.3% parasitemia, 2.5% hematocrit final concentration) were added. The plates were incubated at 37C in a humidified incubator in 5% CO2 for 72 h, and 2 ul lysis buffer (20 mM Tris HCl, 10 mM EDTA, 0.16% saponin, 1.6% triton X, 10X SYBR Green I (supplied as 10,000X final concentration by Invitrogen) was added to each well. The plates were mixed for 25 sec with gentle shaking and incubated overnight at room temperature in the dark. The following morning, fluorescence intensity at 485(14) nm excitation and 535(25) nm emission wavelengths was measured on an EnVision (Perkin Elmer) plate reader. Plate reads were normalized relative to the control inhibitor (0.29 uM artemisinin) and vehicle (DMSO) wells present on each plate and then corrected by an algorithm using vehicle-only control plates at the beginning and end of the compound plate stack.
Shah, S. (2010). The Fever: how malaria has ruled humankind for 500,000 years. New York, Sarah Crichton Books.
CDC web site, http://www.cdc.gov/malaria/about/biology/index.html
Mu, J., Myers, R.A., Jiang, H., Liu, S., Ricklefs, S., Waisberg, M., Chotivanich, K., Wilairatana, P., Krudsood, S., White, N.J., et Plasmodium falciparum genome-wide scans for positive selection, recombination hot spots and resistance to antimalarial drugs Nature Genetics 2010, 42, pp 268-271
Bennett TN, Paguio, M., Gligorijevic, B., Seudieu, C., Kosar, A. D., Davidson, E., and Roepe, P. D. Novel, rapid, and inexpensive cell-based quantification of antimalarial drug efficacy Antimicrobial Agents Chemother. 2004, 48(5): pp 1807-10
Yuan J, Johnson RL, Huang RL, Wichterman J, Jiang HY, Hayton K, Fidock DA, Wellems TE, Inglese J, Austin CP, Su XZ. […]

Potency, inactive:
C[C@H]1Cc2c(-c3ccccc3)nc3c(c2CO1)CN(C(=O)C1CC1)CC3
COCC(=O)N1CCc2nc(-c3ccc(OC)cc3C)c3c(c2C1)CO[C@@H](c1ccccc1)C3
CCOC(=O)CN1C(=O)N[C@@H](c2cccc(F)c2)C(C(=O)OC)=C1C
Cc1ccc(S(=O)(=O)N2CCc3nc(COc4ccccc4)c4c(c3C2)CO[C@@H](C)C4)cc1
COC(=O)C1=C(C(=O)OC)[C@@H]2Nc3ccccc3[C@@]23C[C@@H](C(=O)OC)N(C(=O)CC(C)C)C3=N1
CCN1C(=O)N[C@@H](c2ccco2)C(C(=O)OC)=C1C
CCN1C(=O)N[C@@H](c2ccco2)C(C(C)=O)=C1C
COC(=O)CCCC1=CC2=CC(=O)C(C)(OC(=O)c3cccs3)C(=O)C2=CN1c1ccccc1 (stereo not given)
CCOC(=O)NN=C1C[C@@H](O)[C@@H](O)[C@@H]2[C@H]3C(=O)N([C@@H](C)c4ccccc4)C(=O)[C@@H]3CC[C@@H]12
C=CCN1c2ccccc2[C@]23C[C@@H](C(=O)OC)N(S(=O)(=O)c4ccc([N+](=O)[O-])cc4)C2=NC(C(=O)OC)=C(C(=O)OC)[C@H]13
COC(=O)C1=C(C(=O)OC)[C@@H]2Nc3ccccc3[C@@]23C[C@@H](C(=O)OC)N(S(=O)(=O)c2ccc([N+](=O)[O-])cc2)C3=N1
COC/C=C/C1=CC2=CC(=O)C(C)(OC(=O)c3cnc4ccccc4n3)C(=O)C2=CN1CCN1CCOCC1 (stereo not given)
CCOC(=O)CNC(=O)O[C@@H]1C(=O)c2cc(OC)ccc2O[C@H]1c1ccc(OC)c(Br)c1
COC(=O)CCC(=O)OC1(C)C(=O)C2=CN(CCc3ccccn3)C(c3ccc(OC)cc3)=CC2=C(Br)C1=O (stereo not given)
C=CC[C@]1(C(=O)OC)C=C[C@H](C)[C@@H](c2ccccc2)N1C(=O)C(F)(F)F
COC/C=C/C1=CC2=CC(=O)C(C)(OC(=O)c3cnc4ccccc4n3)C(=O)C2=CN1CC1CC1 (stereo not given)
CC1(OC(=O)CCc2ccccc2)C(=O)C=C2C=C(c3ccc(C#N)cc3)N(CCN3CCOCC3)C=C2C1=O (stereo not given)
CCC(=O)OC1(C)C(=O)C=C2C=C(CCCCNC(=O)OC(C)(C)C)OC=C2C1=O (stereo not given)
CC#CCN1c2ccccc2[C@]23C[C@@H](C(=O)OC)N(C(=O)C4CCC4)C2=NC(C(=O)OC)=C(C(=O)OC)[C@H]13
COC(=O)CCC(=O)OC1(C)C(=O)C2=CN(C3CC3)C(c3ccc(OC)cc3)=CC2=C(Br)C1=O (stereo not given)
COC(=O)N1C2=C(c3ccccc3[C@@H]1CC(=O)Nc1ccc3cc4ccccc4cc3c1)[C@@H]1C(=O)N(c3ccccc3)C(=O)[C@@H]1[C@H](C)C2
CCN1C(=O)N[C@@H](CCc2ccccc2)C(C(=O)OC)=C1C
COCCN1C(=O)N[C@@H](c2ccccc2)[C@@H](C(=O)OC)[C@H]1C
CCCCC1=CC2=C(c3ccco3)C(=O)C(C)(OC(=O)c3ccc(OC)cc3)C(=O)C2=CN1C1CC1 (stereo not given)
COC(=O)C1=C(C)N(Cc2ccccc2)C(=O)N[C@H]1c1cccc(F)c1
COC(=O)C1=C(C(=O)OC)[C@@H]2N(C)c3ccccc3[C@@]23C[C@@H](CO)N(C(=O)C2CCC2)C3=N1
COc1ccc(-c2nc3c(c4c2C[C@H](c2ccccc2)OC4)CN(S(=O)(=O)c2ccc4c(c2)OCCN4C)CC3)c(C)c1
COC(=O)C1=C(C(=O)OC)[C@@H]2N(C)c3ccccc3[C@@]23C[C@@H](C(=O)OC)N(S(=O)(=O)c2ccc(Br)cc2)C3=N1
COC(=O)C1=C(C(=O)OC)[C@@H]2N(C)c3ccccc3[C@@]23C[C@@H](C(=O)OC)N(C(C)=O)C3=N1
COC(=O)CC1c2ccccc2C=C(C)N1C(=O)OC (stereo not given)
CC#CCN1c2ccccc2[C@]23C[C@@H](C(=O)OC)N(C(=O)COCc4ccccc4)C2=NC(C(=O)OC)=C(C(=O)OC)[C@H]13
COC(=O)C1=C(C(=O)OC)[C@@H]2N(C)c3ccc(OC)cc3[C@@]23C[C@@H](C(=O)OC)N(C(=O)c2ccc(Br)cc2)C3=N1
COC(=O)C1=C(C(=O)OC)[C@@H]2N(C)c3ccccc3[C@@]23C[C@@H](CO)N=C3N1
CCCCc1nc2c(c3c1C[C@H](C)OC3)CN(C(=O)N[C@H](C(=O)OC)C(C)C)CC2
COC(=O)CCCC1=CC2=CC(=O)C(C)(OC(=O)c3cccs3)C(=O)C2=CN1Cc1ccc2c(c1)OCO2 (stereo not given)
COC(=O)CCC(=O)OC1(C)C(=O)C=C2C=C(C3CC3)N(CC(C)C)C=C2C1=O (stereo not given)
COCCN1C(=O)N[C@@H](c2cccs2)C(C(C)=O)=C1C
CCCCc1nc2c(c3c1C[C@H](C)OC3)CN(S(=O)(=O)c1ccc(C#N)cc1)CC2
CCCCc1nc2c(c3c1C[C@H](C)OC3)CN(C(=O)NCc1ccco1)CC2
COC(=O)C1=C(C(=O)OC)[C@@H]2Nc3ccccc3[C@@]23C[C@@H](C(=O)OC)N(S(=O)(=O)c2ccc4c(c2)OCCN4C)C3=N1

— PubChem BioAssay (NCATS)
